Source: PubChem (National Center for Advancing Translational Sciences (NCATS))
Rows were chosen to be rich in hits. Some 14% of all compounds tested hit in one or more screens of this group.
LmPK inh: inhibitors of Leishmania mexicana pyruvate kinase; actives 0.37% (n = 290,000); Potency, µM (series often up to 57.5 µM), for inactives: at the top dose activity change, negative = inhibition, most hits filed as inhibitors; Q27686; purified LmPK, Kinase-Glo ATP luminescence, 1 h; note: potency is the fitted concentration of half-maximal effect; % is set by controls: 0 for no effect and ±100 for the full control effect
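Purified LmPK (0.1 nM) with 0.5 mM PEP and 0.1 mM ADP in imidazole buffer pH 7.2 with MgCl2/KCl, 1 h at room temperature. ATP formed was read by luciferase luminescence and normalized to no-enzyme and uninhibited controls.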
Shiga toxin inh: blocks Shiga toxin action in Vero cells. inhibition, % at 38.7 µM. actives 9.2% (n = 290,000). Vero cells, Shiga toxin protein synthesis inhibition reporter; in the data active = inhibition mostly above about 28%, no sharp cut-off; inactive = mostly below about 43%; note: 0% is about no effect
NS1 inh: influenza NS1 inhibition; Potency, µM (series often up to 46.1 µM), inactives show at the top dose activity, positive = more growth; actives 0.4% (n = 270,000); AID 2326; calls by dose curve; note: potency is the fitted concentration of half-maximal effect; actives are rising curves; nearly all actives have a fitted effect of over 50% in size
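Recovery from NS1-induced slow growth read by OD600 in budding yeast switched to galactose assay medium (pH 6.0, -URA) at 1:100 dilution. Compound 23 nl per well; the matching strain lacking NS1 serves as control.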
CHX counter: counter-screen for Shiga toxin inhibitors: cycloheximide protein synthesis inhibition. cell reporter, cycloheximide protein synthesis inhibition counterscreen. actives 12% (n = 300,000). max response, %. AID 2314; in the data active = max response mostly above about 13%, no sharp cut-off; inactive = mostly below about 14%; note: read at 38.3 µM for the half of the compounds with a filed dose; 0% is about no effect
FBPA Giardia inh: inhibitors of Giardia lamblia fructose-1,6-bisphosphate aldolase | actives 0.71% (n = 290,000) | A8B2U2 | Potency, µM (top dose mostly 59.6 µM), without a hit: top-dose activity, negative = inhibition, hits mostly inhibitors | purified Giardia FBPA; note: potency is the fitted concentration of half-maximal effect; % is set by controls: 0 for no effect and ±100 for the full control effect; nearly all actives have a fitted effect of over 55% in size
Target sequence (A8B2U2 whole entry, looked up): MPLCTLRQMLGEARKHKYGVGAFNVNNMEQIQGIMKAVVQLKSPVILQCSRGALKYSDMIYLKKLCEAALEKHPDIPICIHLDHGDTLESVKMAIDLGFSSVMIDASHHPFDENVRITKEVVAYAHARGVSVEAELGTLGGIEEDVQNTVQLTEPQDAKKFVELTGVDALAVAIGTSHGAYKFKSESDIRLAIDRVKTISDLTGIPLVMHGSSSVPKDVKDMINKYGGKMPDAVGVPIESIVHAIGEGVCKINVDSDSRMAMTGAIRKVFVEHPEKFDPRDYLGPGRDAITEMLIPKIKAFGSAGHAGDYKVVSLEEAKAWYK
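Giardia FBPA (40 nM reagent) was preincubated 10 min at RT with compound (up to 57.5 uM final), then substrate plus GAPDH/TPI/NAD/arsenate coupling system with diaphorase/resazurin was added; resorufin fluorescence (525/598 nm) was read after 20 min.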
The depositor's hits bear a star; i = inactive; u = inconclusive; x = no result shown; + = active, no number; [ ] = remark or other dose. Unless noted, calls come from the whole dose curve; as a rule, active = well fitted curve in the direction sought with a large enough effect; inconclusive = small, poorly fitted or top-dose-only effect, or another doubt; inactive = no such curve, though single readings can be large; an effect the other way counts as inactive or inconclusive.

SMILES	LmPK inh	Shiga toxin inh	NS1 inh	CHX counter	FBPA Giardia inh
O=[N+]([O-])c1ccccc1Nc1nc(-c2cccnc2)cs1	4.2%	x	-29.2%	25.7*	8.5%
Cc1nc2cc(OCc3cc(C(=O)NC(C)c4cn(C)nc4C)no3)ccc2s1 (stereo unspecified)	-1.0%	1.2	9.9%	13.5	x
C1CCC(Nc2nc3nonc3nc2N2CCSCC2)C1	7.8%	-13.0	6.1%	-2.5	4.5%
COCCn1c(C)cc(C(=O)CSc2n[nH]c(N)n2)c1C	10.6%	-0.6	3.4%	13.4*	-13.2%
CN1C(=O)NC(c2ccc(O)cc2)C(C(=O)c2cccs2)C1(O)C(F)(F)F (stereo unspecified)	1.5%	111.1*	-10.1%	34.4	5.8%
CC1CN(C(=O)CCC(=O)NCCc2ccccc2)c2ccccc2O1 (stereo unspecified)	-2.7%	35.1*	-18.2%	25.3*	-7.7%
CCOC(=O)CNC(=O)CSc1nc(-c2ccccc2)ns1	-1.5%	6.0	x	9.5	-0.9%
COc1cc(OC)cc(-c2ncc3ccccn23)c1	-10.1%	16.6	-4.1%	11.0	4.3%
NC(=O)c1c(NC(=O)Cc2cccs2)sc2c1CCC2	-1.1%	19.3*	0.6%	16.1*	-7.0%
C/C(=N\Nc1nccnc1Cl)c1ccc([N+](=O)[O-])cc1	-5.6%	66.1*	-1.2%	40.6*	-12.0%
CC(=O)N1N=C(c2ccc(C)cc2)OC1c1ccc(C)cc1 (stereo unspecified)	5.8%	23.3	-11.4%	22.2*	-1.6%
CCOC(=O)Cc1c(C)nc2cc(-c3ccc(C(C)(C)C)cc3)[nH]n2c1=O	-3.4%	1.7	4.3%	10.0	0.0%
Nc1nc(Cl)nc2c1ncn2C1OC(CO)C(O)C1F (stereo unspecified)	x	-9.9	x	-2.9	7.0%
CNC(=O)c1ccsc1NC(=O)c1ccc(Cl)s1	1.6%	-4.4	-30.0%	-2.7	-7.0%
CC(=O)c1cnc(Nc2ccccc2)s1	-17.5%	43.5	-45.5%	33.6*	-3.0%
COc1cc(/C=N/OCC(=O)NC2CCCCC2C)ccc1OCc1ccc(Cl)cc1 (stereo unspecified)	1.3%	150.1*	13.7%	56.1*	-6.0%
N#C/C(=C\C1=C(N2CCOCC2)C(=C\c2ccc(Cl)cc2)/CC1)C(=O)Nc1ccccc1F	-8.5%	-5.6	6.9%	-2.9	1.4%
O=C(O)C/C(=C\c1ccco1)C(=O)O	x	x	-0.7%	x	x
Cc1nc2ccccc2c(=O)n1/N=C/c1ccccc1O	1.3%	87.5*	-10.1%	37.0*	15.3%
O=C(OCc1nc2ccccc2c(=O)[nH]1)c1cccs1	-2.1%	44.4	-51.1%	18.7*	-6.7%
CC1CC(Nc2ccccc2N)=CC(=O)O1 (stereo unspecified)	4.3%	48.0*	1.0%	27.8*	0.5%
O=C(/C=C/c1cccs1)NC1CCCC1	-3.9%	48.3*	-10.0%	18.2	9.7%
c1cncc(CNCc2cccnc2)c1	x	x	3.2%	x	x
COc1ccccc1C(=O)O/N=C(\N)c1ccccn1	u	33.8	-35.2%	22.4*	-16.0%
Cc1cccc(C)c1OCc1cc(C(=O)NCC2CCCCC2)no1	-2.9%	-5.1	3.1%	-3.4	x
SMILES	LmPK inh	Shiga toxin inh	NS1 inh	CHX counter	FBPA Giardia inh
CN(C)c1ccc(/C=C2/C(=O)N(c3ccc([N+](=O)[O-])cc3)N=C2N2CCOCC2)cc1	-5.6%	23.8	-33.3%	1.8	-16.2%
C/C(=N/Oc1nc(C)cc(C)n1)c1ccccc1	-13.2%	49.7	-1.8%	19.2*	-19.0%
CN1CCN(c2ccc(C(=O)c3ccc(F)cc3)cc2)CC1	1.2%	110.6*	-1.8%	15.2	-0.5%
C=CCNC(=O)c1ccc2c3n(nc2c1)-c1ccccc1CO3	14.1µM*	46.2*	-61.2%	27.4*	-0.1%
CC(=O)c1ccc(NC(=O)c2cnn3ccccc23)cc1	-0.7%	55.3*	-13.1%	43.9*	-10.7%
NNC(=O)c1cc(O)c(O)c(O)c1	-1.0%	12.7	7.7%	-3.3	u
COc1cc(NC(=O)c2cc(C3CC3)on2)c(OC)cc1Cl	1.6%	5.4	2.8%	4.4	-1.8%
CC(C)c1cc(C(F)(F)F)nc(NNc2nc(C(C)C)cc(C(F)(F)F)n2)n1	x	x	-0.5%	x	x
CC(NC(=O)c1cc(COc2ccccc2)on1)c1nccs1 (stereo unspecified)	-6.8%	75.0*	-15.0%	28.0*	-4.7%
COc1ccc(C(=O)/C=C/Nc2ccc(S(=O)(=O)Nc3cccc(C(C)=O)c3)cc2)cc1	-1.0%	93.4*	-5.4%	39.1*	0.8%
CSCC[C@H](N)C(=O)N1CCC(C(=O)N[C@H](C)C(=O)Nc2ccc(C(C)C)cc2)CC1	3.7%	-4.7	4.6%	-1.9	-3.3%
CCCCCCCCCCOCCC(=O)O	x	x	x	x	2.3%
CC(=O)N(O)C/C=C/c1cccc(Oc2ccccc2)c1	x	3.1	x	24.8	-8.7%
Cc1cc(C)nc(Nc2nc3ccccc3o2)n1	6.6%	45.3*	1.4%	27.4*	-20.7%
O=C(/C=C/c1ccc(N2CCCCC2)c([N+](=O)[O-])c1)c1ccc(O)cc1	-2.2%	54.9*	-4.8%	46.7*	-10.9%
CC(=O)Nc1cc2c(=O)n(Cc3ccccc3)c(C)nc2cc1N1CCOCC1	2.7%	35.6	-2.3%	17.3*	-18.3%
COc1ccc(O)c(C2=Nc3ccccc3N=C(c3ccccc3)C2)c1	17.2%	87.1	u	41.7	-4.3%
CN(C(=O)c1cccc(NC(=O)c2ccco2)c1)c1ccccc1	-1.0%	x	7.6%	1.3	4.5%
Clc1ccc(OCc2nnc(SCc3nnc(-c4ccccc4)o3)o2)c(Cl)c1	0.2%	56.0*	-1.4%	39.2*	-16.9%
O=S(=O)(c1ccccc1)N1CCC[C@@]2(CCN(c3ccccc3)C2)C1	x	x	x	x	-6.9%
O=C(NCCc1ccc(C(F)(F)F)cc1)c1ccc(Cl)nc1	-3.2%	-3.7	-6.8%	-0.9	7.1%
CC1=C(C(=O)Nc2ccc(C(=O)NCCC(C)C)cc2)SCCO1	-3.7%	-5.5	0.8%	-1.6	-4.6%
N/C(=N\c1nc2ccccc2o1)NC(=O)c1ccccc1NC(=O)c1ccccc1	6.9%	-3.9	7.2%	12.1	8.1%
Cn1cccc1C(=O)N1CCC2(CCCN(c3ccccn3)C2)CC1	x	x	x	x	0.0%
Cc1ccc(S(=O)(=O)NC(Cc2ccccc2)C(=O)O)cc1 (stereo unspecified)	2.3%	11.9	-1.0%	-4.7	6.8%
Cc1cc(/C=N/NC(=O)c2ccccc2F)c(C)n1-c1ccccc1	-1.8%	67.3*	x	25.4*	-9.8%
CN(C)CCN(C(=O)c1ccc(S(=O)(=O)N2CCCC2)cc1)c1nc2ccc(Br)cc2s1	-2.0%	56.5*	-14.9%	29.9*	x
O=C(CN1CCN(c2ccccn2)CC1)Nc1ccc(OC(F)(F)F)cc1	-4.3%	-6.3	-4.3%	-2.6	5.3%
CCOC(=O)c1cccc(NC(=O)c2cncc(Br)c2)c1	-6.2%	45.8*	1.6%	41.4*	9.6%
